Measured values taken from PubChem BioAssay (Tox21).
Inconclusive results are not listed. Activity calls are given as the source filed them. Unless noted, the call rests on the fitted dose curve; in most records, active means well fitted curve in the direction sought with a large enough effect in the repeat runs; inconclusive means weak or mixed curves; inactive means no such curve, though single readings can be large; an effect the other way counts as inactive or inconclusive.

Assays:
[1] = qHTS assay for small molecules that induce genotoxicity in human embryonic kidney cells expressing luciferase-tagged ATAD5 (AID 651632); further: nearly all actives have a fitted effect of over 15% in size
Method in brief: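 Increased luciferase signal from ATAD5-tagged reporter cells indicates DNA-damage-driven ATAD5 induction. HEK293T cells are treated for 16 hr at 37C before detection with Amplite.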

[2] = qHTS assay for small molecules that induce genotoxicity in human embryonic kidney cells expressing luciferase-tagged ATAD5 - cell viability (AID 651634; calls by dose curve; further: nearly all actives have a fitted effect of over 25% in size)
Method in brief: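 Cytotoxicity counterscreen in HEK293T cells bearing an ATAD5-luciferase reporter: live-cell protease activity measured by CellTiter-Fluor fluorescence after 15.5 hr compound exposure.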

[3] = qHTS assay for small molecule disruptors of the mitochondrial membrane potential - cell viability (AID 720634; calls by dose curve;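 further: human HepG2 liver cancer cells; series mostly up to about 83 µM; nearly all actives have a fitted effect of over 20% in size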)
Method in brief: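 After overnight attachment at 37 C, HepG2 cells received compound or DMSO vehicle for 1 hr. Viability is then taken from ATP-driven luminescence following a 30 min room-temperature CellTiter-Glo step.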

[4] = qHTS assay for small molecule disruptors of the mitochondrial membrane potential (AID 720635)
Method in brief: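 Mitochondrial membrane potential tracked with Mito-MPS dye, red aggregates (ex 540/em 590 nm) against green monomers (ex 490/em 535 nm). Compound treatment 1 hr at 37C, dye 30 min in HepG2.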

[5] = qHTS assay to test for compound auto fluorescence at 590 nm (red) in HepG2 cells (AID 720674)
Method in brief: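 We screened compounds on adherent HepG2 cells, incubating them for an hour at 37 C in 5% CO2 before reading emission at 590 nm under 540 nm excitation; values reflect equivalence to Rose Bengal sodium fluorescence.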

[6] = qHTS assay to test for compound auto fluorescence at 535 nm (green) in HepG2 cells (AID 720675)
[7] = qHTS assay to test for compound auto fluorescence at 460 nm (blue) in HEK293 cells (AID 720678)
Method in brief: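 HEK293 cells (2,000 per well, medium with 10% dialyzed FBS) attached for 4-5 hr at 37C, then received compound and stood overnight at 37C, 5% CO2. Blue fluorescence was read at Ex/Em 405/460 nm and expressed relative to triamterene.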

[8] = qHTS assay to test for compound auto fluorescence at 590 nm (red) in HEK293 cells (AID 720679)
Method in brief: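 HEK293 cells (2,000/well, medium with 10% dialyzed FBS) attached for 4-5 hr at 37C, received 23 nL compound and were incubated overnight at 37C, 5% CO2. Red fluorescence was then read at 540/590nm Ex/Em, referenced to Rose Bengal sodium.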

[9] = qHTS assay to test for compound auto fluorescence at 535 nm (green) in HEK293 cells (AID 720680)
[10] = qHTS assay to test for compound auto fluorescence at 460 nm (blue) in HEK293 cell free culture (AID 720681)
Method in brief: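 Blue fluorescence (Ex 405/Em 460 nm, triamterene-equivalent) was read immediately after pin transfer of compound or DMSO into medium (DMEM, 10% FBS) without cells.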

[11] = qHTS assay to test for compound auto fluorescence at 535 nm (green) in HEK293 cell free culture (AID 720682)
Method in brief: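 Measurement is a direct plate read of green fluorescence (485 nm in, 535 nm out) after compound addition to serum-supplemented DMEM lacking cells, with fluorescein used to express intensities.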

[12] = qHTS assay to test for compound auto fluorescence at 590 nm (red) in HEK293 cell free culture (AID 720683)
Method in brief: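 Red-channel autofluorescence of compounds in culture medium (DMEM, 10% FBS), no cells, measured at 540/590 nm. Rose Bengal sodium is the reference fluorophore for equivalence.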

[13] = qHTS assay to test for compound auto fluorescence at 590 nm (red) in HepG2 cell free culture (AID 720684)
Method in brief: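 Plate contents were MEM with 10% FBS plus test compound or DMSO, no cells. Fluorescence was recorded with 540 nm excitation and 590 nm emission.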

[14] = qHTS assay to test for compound auto fluorescence at 460 nm (blue) in HepG2 cell free culture (AID 720685)
Method in brief: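 Compound (23 nL) or DMSO pinned into cell-free MEM with 10% FBS; blue fluorescence read at 405/460 nm excitation/emission, expressed as auto-fluorescence equivalency to triamterene.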

[15] = qHTS assay to test for compound auto fluorescence at 535 nm (green) in HepG2 cell free culture (AID 720686)
[16] = qHTS assay to test for compound auto fluorescence at 460 nm (blue) in HepG2 cells (AID 720687)
Method in brief: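 Blue-channel autofluorescence (Ex/Em 405/460 nm, triamterene-equivalent) was measured after 1 hr compound exposure at 37 C, 5% CO2. Cells were HepG2, plated overnight at 37 C in MEM plus 10% FBS.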

[17] = target: Glucocorticoid receptor (Homo sapiens) (UniProt P04150); assay: qHTS assay to identify small molecule agonists of the glucocorticoid receptor (GR) signaling pathway (AID 720691; active means well fitted activation curve with a large enough effect in the signal ratio in the repeat runs, not every such curve was filed as active; the % refers to the signal ratio)
Chain of Glucocorticoid receptor (Homo sapiens) (P04150 whole entry, looked up): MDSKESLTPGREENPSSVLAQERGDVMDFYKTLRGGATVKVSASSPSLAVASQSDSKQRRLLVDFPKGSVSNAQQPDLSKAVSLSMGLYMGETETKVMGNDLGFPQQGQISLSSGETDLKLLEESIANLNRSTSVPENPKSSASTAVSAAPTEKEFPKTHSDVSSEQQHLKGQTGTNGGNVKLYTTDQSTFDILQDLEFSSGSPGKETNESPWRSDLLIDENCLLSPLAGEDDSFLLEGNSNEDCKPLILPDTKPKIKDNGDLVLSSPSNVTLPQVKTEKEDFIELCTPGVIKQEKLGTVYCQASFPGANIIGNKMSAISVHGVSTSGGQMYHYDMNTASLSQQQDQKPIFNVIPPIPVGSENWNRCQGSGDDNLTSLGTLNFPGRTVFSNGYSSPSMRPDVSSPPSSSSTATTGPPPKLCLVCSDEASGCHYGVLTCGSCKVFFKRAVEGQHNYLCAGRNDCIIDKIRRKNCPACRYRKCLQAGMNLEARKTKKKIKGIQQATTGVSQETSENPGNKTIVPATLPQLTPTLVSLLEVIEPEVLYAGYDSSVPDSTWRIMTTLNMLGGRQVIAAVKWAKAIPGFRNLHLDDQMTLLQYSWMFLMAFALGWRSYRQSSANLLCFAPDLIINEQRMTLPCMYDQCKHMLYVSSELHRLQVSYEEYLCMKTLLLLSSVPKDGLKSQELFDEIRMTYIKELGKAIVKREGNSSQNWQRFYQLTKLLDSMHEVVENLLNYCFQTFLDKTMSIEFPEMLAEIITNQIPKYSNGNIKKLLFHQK
Method in brief: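 Agonist mode in a HeLa line carrying a GRE-controlled beta-lactamase reporter. Compounds act for 18 h at 37 C before a 2 h room-temperature FRET substrate step and fluorescence reading.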

[18] = target: Glucocorticoid receptor (Homo sapiens) (UniProt P04150); assay: qHTS assay to identify small molecule antagonists of the glucocorticoid receptor (GR) signaling pathway (AID 720692; active means well fitted inhibition curve with a large enough effect in the signal ratio in the repeat runs, not every such curve was filed as active; the % refers to the signal ratio)
Method in brief: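 Cells plated, rested 4 h at 37 C/5% CO2; compounds in DMSO pin-transferred; dexamethasone added to 5 nM final; 18 h at 37 C; B/G FRET substrate added, 2 h room temperature; fluorescence measured.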

[19] = qHTS assay for small molecule agonists of the p53 signaling pathway - cell viability (AID 651633; calls by dose curve;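 further: p53RE-bla HCT reporter cells with a stable beta-lactamase p53 reporter; series mostly up to about 83 µM; nearly all actives have a fitted effect of over 30% in size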)
Method in brief: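 Viability counter-read: CellTiter-Glo luminescence (30 min, room temperature) in the same p53RE-bla plates. These plates had been exposed to compounds for 16 h at 37 C.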
On the % scale 0 is the no-effect control and ±100 the full control effect.

C=CC(=O)OCCOCCOCC
inactive: Potency [1] | outcome [2] | outcome [3] | Potency [4] | outcome [5] | outcome [6] | outcome [7] | outcome [8] | outcome [9] | outcome [10] | outcome [11] | outcome [12] | outcome [13] | outcome [14] | outcome [15] | outcome [16] | Potency [17]

CCCCNCC
inactive: Potency [1] | outcome [2] | outcome [3] | Potency [4] | outcome [5] | outcome [6] | outcome [7] | outcome [8] | outcome [9] | outcome [10] | outcome [11] | outcome [12] | outcome [14] | outcome [15] | outcome [16] | Potency [17] | outcome [18]

Cc1ccccc1OCC(=O)O
inactive: Potency [1] | outcome [19] | outcome [2] | outcome [3] | outcome [5] | outcome [6] | outcome [7] | outcome [8] | outcome [9] | outcome [10] | outcome [12] | outcome [13] | outcome [14] | outcome [15] | outcome [16] | Potency [17] | outcome [18]

Cc1ccc(Br)cc1
inactive: Potency [1] | outcome [19] | outcome [2] | outcome [3] | outcome [5] | outcome [6] | outcome [7] | outcome [8] | outcome [9] | outcome [10] | outcome [11] | outcome [12] | outcome [13] | outcome [14] | outcome [15] | outcome [16] | Potency [17] | outcome [18]

O=C(CCBr)N1CCN(C(=O)CCBr)CC1
inactive: Potency [1] | outcome [2] | outcome [3] | outcome [5] | outcome [6] | outcome [7] | outcome [8] | outcome [9] | outcome [10] | outcome [11] | outcome [12] | outcome [13] | outcome [16] | Potency [17] | outcome [18]

CCCCCCCCCCCCCCBr
inactive: Potency [1] | outcome [2] | outcome [3] | Potency [4] | outcome [5] | outcome [6] | outcome [7] | outcome [8] | outcome [9] | outcome [10] | outcome [11] | outcome [12] | outcome [13] | outcome [14] | outcome [15] | outcome [16] | Potency [17] | outcome [18]

O=C(O)Cc1c(Cl)ccc(Cl)c1Cl
inactive: Potency [1] | outcome [19] | outcome [2] | outcome [3] | outcome [5] | outcome [6] | outcome [7] | outcome [8] | outcome [9] | outcome [10] | outcome [12] | outcome [13] | outcome [14] | outcome [15] | outcome [16]

CC(=O)SCC(CC(=O)c1ccc(C)cc1)C(=O)O (stereo not drawn)
inactive: Potency [1] | outcome [2] | outcome [3] | Potency [4] | outcome [5] | outcome [6] | outcome [7] | outcome [8] | outcome [9] | outcome [10] | outcome [11] | outcome [12] | outcome [13] | outcome [14] | outcome [15] | outcome [16] | Potency [17] | outcome [18]

CN(C)c1ccncc1
inactive: outcome [19] | outcome [3] | Potency [4] | outcome [5] | outcome [6] | outcome [7] | outcome [8] | outcome [9] | outcome [10] | outcome [11] | outcome [12] | outcome [13] | outcome [15] | outcome [16]

C[Si](C)(C)O[Si](O)(O)O
inactive: Potency [1] | outcome [19] | outcome [2] | outcome [3] | outcome [5] | outcome [6] | outcome [7] | outcome [8] | outcome [9] | outcome [10] | outcome [11] | outcome [12] | outcome [13] | outcome [14] | outcome [16] | Potency [17] | outcome [18]

CC1=C(O)C(=O)CO1
inactive: Potency [1] | outcome [2] | outcome [3] | outcome [5] | outcome [6] | outcome [7] | outcome [8] | outcome [9] | outcome [10] | outcome [11] | outcome [12] | outcome [13] | outcome [14] | outcome [15] | outcome [16]

N=C(N)S(=O)O
inactive: Potency [1] | outcome [2] | outcome [3] | Potency [4] | outcome [5] | outcome [6] | outcome [7] | outcome [8] | outcome [9] | outcome [10] | outcome [12] | outcome [13] | outcome [15] | outcome [16]

COc1cc(NS(=O)(=O)c2ccc(N)cc2)ncn1
inactive: Potency [1] | outcome [2] | outcome [3] | fluorescence, relative to Rose Bengal [5] -0.434% [at 18.6 µM] | fluorescence, % of fluorescein control [6] 0.0032% [at 18.6 µM] | fluorescence, % of triamterene [7] -0.148% [at 18.6 µM] | fluorescence, % of fluorescent control [8] 0.185% [at 18.6 µM] | fluorescence, % of fluorescein [9] 0.0387% [at 18.6 µM] | fluorescence, % of fluorescent control [10] 0.0083% [at 18.6 µM] | fluorescence, % of fluorescent control [12] -0.0018% [at 18.6 µM] | fluorescence, % of Rose Bengal [13] 0.116% [at 18.6 µM] | fluorescence, % of fluorescent control [14] 0.0187% [at 18.6 µM] | fluorescence, % of fluorescein control [15] 0.0114% [at 18.6 µM] | fluorescence, % of fluorescent control [16] -0.0071% [at 18.6 µM] | Potency [17] | outcome [18]

O=C1CC2(CCCC2)CC(=O)N1CCNCC1COc2ccccc2O1 (stereo not drawn)
inactive: Potency [1] | outcome [2] | outcome [3] | outcome [5] | outcome [6] | outcome [7] | outcome [8] | outcome [9] | outcome [10] | outcome [11] | outcome [12] | outcome [13] | outcome [15] | outcome [16]

C=CCON/C(CCC)=C1\C(=O)CC(C)(C)C(C(=O)OC)=C1O
inactive: Potency [1] | outcome [19] | outcome [2] | outcome [3] | outcome [5] | outcome [6] | outcome [7] | outcome [8] | outcome [9] | outcome [10] | outcome [11] | outcome [12] | outcome [13] | outcome [14] | outcome [15] | outcome [16] | Potency [17] | outcome [18]
